Experimental findings from PubChem BioAssay (NCI) are described below.

This is part of a sample that, as a whole, favours compounds with a hit. Of some 83,000 tested, about 20% had one in any assay.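 Note: values are percent growth. 100 is the growth of untreated cells, values between 100 and 0 indicate rising inhibition; between -100 and 0 indicates cell death.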 Active and inactive are the calls of the source.

For this test, the system named is UO-31 renal. The test can be described thus: NCI-60 one-dose screen, 48 h (100 = growth as untreated, 0 = no growth, -100 = all killed). Particulars: 10 µM unless noted. The method, then:
Growth inhibition of the UO-31 human tumor cell line is measured as a screen for anti-cancer activity. Cells are grown in 96 well plates and exposed to the test compound for 48 hours. Compounds are tested at a single concentration, which is 10^-5 M for most compounds. The reported endpoint is percent growth (GI% or GIPRCNT), where numbers from 0 - 100% represent growth inhibition, and numbers from -100% - 0 represent cell death. For example, a value of 40 represents 60% growth inhibition. A value of 0 means no net growth occurred over the course of the experiment. A value of -40 indicates 40% of cells at the beginning of the experiment died by the end of the experiment. A value of -100 means all cells are dead at the end of the experiment.
NCI-60 Human Tumor Cell Lines Screen was performed using the standard one-dose NCI protocol, which is described in more detail at https://dtp.cancer.gov/discovery_development/nci-60/default.htm.
Compounds with GIPRCNT values below 10 were considered active. Activity score was based on GIPRCNT using the following formula: […]
Score is 0 for GIPRCNT values of 100 or above, 50 for GIPRCNT values of 0, and 100 for GIPRCNT values of -100.
With `O=C1/C(=C\c2cn(CC(O)CN3CCCCC3)c3ccccc23)c2ccccc2N1c1c(Cl)cccc1Cl` (stereo not given), the growth was -79.8% (active).

Regarding `C[N+](C)(C)c1ncnc2[n-]cnc12`, the growth was 87.8% (inactive).

In the case of `C[C@H]1[C@H](C)CC[C@]2(C(=O)O)CC[C@]3(C)C(=CC[C@@H]4[C@@]5(C)C/C(=C/c6cccnc6)[C@H](O)C(C)(C)[C@@H]5CC[C@]43C)[C@H]12`, the growth is -77% [100 µM] (active).

`COc1ccc2nc3c(cc2c1)C(=O)CC(c1ccccc1)C3` (stereo not given): the growth is 34.5% (inactive).

Regarding `COc1ccc(NC(=S)NNc2ccc(-c3ccc(OC)c(OC)c3)nn2)cc1`, the growth was 83.3% (inactive).

For `COc1ccc(CC(C#N)c2ccc(Cl)cc2)cc1` (stereo not given), the growth is 102% (inactive).

On to `Clc1ccccc1/C=N\Nc1ccccn1`, for which the growth was 66.8% (inactive).

With `CC(C)[N+](C)(C)CC(O)COc1cccc2ccccc12` (stereo not given), the growth is 76.4% (inactive).

Consider `N#CC1C(=O)NC(c2ccccc2[N+](=O)[O-])c2sc3c(F)cccc3c21` (stereo not given), for which the growth is 53.8% (inactive).

In the case of `CCCC(NC(=O)OCc1ccccc1)C(=O)O` (stereo not given), the growth is 65.1% (inactive).

In the case of `O=C1COCCN1c1ccc(Nc2nc(Cl)nc(N3CCOCC3)n2)cc1`, the growth is 93.5% (inactive).

With `Nc1ccc(NC(=O)c2ccccc2)c2c1C(=O)c1ccccc1C2=O`, the growth was 74.2% (inactive).

As for `Nn1c(Nc2ccc(S(=O)(=O)Nc3ncccn3)cc2)nnc(/C=C/c2c(O)ccc3ccccc23)c1=O`, the growth is 58.6% (inactive).

Consider `O=C(Nc1cccnc1)c1ccc2ccc3ccc(C(=O)Nc4cccnc4)nc3c2n1`, for which the growth was 36.3% (inactive).

For `Cc1nc(-c2ccccc2)sc1CC#N`, the growth was 106% (inactive).

For the molecule `O=C(NCCO)c1cccnc1`, the growth was 85.2% (inactive).

Take `NC1=NC(=O)NC1(c1ccccc1)c1ccccc1`: the growth is 96.3% (inactive).

`O=c1cc(-c2ccccc2)oc2c(O)c(O)ccc12`: the growth was 36.2% (inactive).

As to `O=C1/C(=C/c2cccc(OCc3ccccc3)c2)Oc2cc(OCCN3CCCCC3)ccc21`, the growth is 65.1% (inactive).

As to `COc1ccc(C2CC(c3cc(OC)c(OC)c(OC)c3)=NN2C(C)=O)cc1OCC(=O)Nc1nc2ccc(C(F)(F)F)cc2s1` (stereo not given), the growth is 39.5% (inactive).

In the case of `COc1cc(-c2cc(-c3ccc(Nc4ncnc5cc(Cl)ccc45)cc3)nc(N3CCCCC3)n2)cc(OC)c1OC`, the growth was 80% (inactive).

Take `Cc1ccc(C2=C/C(=C/c3ccc(Br)cc3)C(=O)N2CCc2ccc(S(N)(=O)=O)cc2)cc1`: the growth is 61.8% (inactive).

Regarding `Nc1nc(SCc2cccc([N+](=O)[O-])c2)c2[nH]cnc2n1`, the growth is 64.7% (inactive).

In the case of `COc1cc(OC)cc(C(=O)Nc2cc(-c3cccnc3)nc(NCCCN3CCOCC3)n2)c1`, the growth is 53.6% (inactive).

Regarding `O=c1[nH]c2cc(Cl)c(Cl)cc2n2cc3ncccc3c12`, the growth was 56.9% (inactive).

For `CCn1cc(-c2ccnc(NCCNS(=O)(=O)c3ccc(Br)cc3)c2)c(-c2cccc(OC)c2)n1`, the growth is 45.6% (inactive).

Consider `CCN(CCNc1ccc(C)c2sc3cc(Cl)ccc3c(=O)c12)CC(C)O` (stereo not given), for which the growth was -61.8% (active).

On to `Cc1ccc(-c2cc(-c3ccc(C)cc3)nc(NCCNc3ccnc4cc(Cl)ccc34)n2)cc1`, for which the growth was -68.5% (active).

For `O=C(NNc1ccc(-c2ccccc2)nn1)c1ccc(F)cc1`, the growth was 80.8% (inactive).

As for `Cc1ccc(NC(=O)N[C@@H](Cc2cc(F)cc(F)c2)C(=O)N[C@@H]2C(=O)N3CCC[C@H]3C(=O)N3CCCC[C@H]3C(=O)N[C@@H](C)C(=O)N3C[C@H](C)C[C@H]3C(=O)O[C@H]2C)cc1`, the growth is 25.2% (inactive).

Regarding `CC1=C/C(=C(\c2cc(C)c(O)c(C(=O)O)c2)c2c(Cl)cccc2Cl)C=C(C(=O)O)C1=O`, the growth is 67.8% (inactive).

For the molecule `CC(=O)n1cc(C=O)c2ccccc21`, the growth is 72% (inactive).

As for `COc1cc(NN=C(c2ccc(O)cc2)c2ccc(O)cc2)c([N+](=O)[O-])cc1[N+](=O)[O-]`, the growth was -66.4% (active).

Take `C=C(C)[C@@H]1CC[C@]2(C(N)=O)CC[C@]3(C)[C@H](CC[C@@H]4[C@@]5(C)C/C(=C/c6cccnc6)C(=O)C(C)(C)[C@@H]5CC[C@]43C)[C@@H]12`: the growth is 10.2% [100 µM] (inactive).

As to `O=c1[nH]c(CN2CCN(c3cccc(Cl)c3)CC2)nc2cc(Cl)ccc12`, the growth is 9.86% (active).

As to `Cc1cc2c(C(C)C)c(O)c(O)c(C=NCc3ccoc3)c2c(O)c1-c1c(C)cc2c(C(C)C)c(O)c(O)c(C=NCc3ccco3)c2c1O`, the growth was 36.2% (inactive).

As to `CCOC(=O)c1nn(C2CCCCO2)c2ccc(NS(=O)(=O)c3ccc(C)cc3)cc12` (stereo not given), the growth was 82.7% (inactive).

In the case of `O=C(O)CC1CCCCC1c1ccccc1` (stereo not given), the growth is 75.2% (inactive).

As to `O=C(NCc1ccc(Cn2c(=O)sn(-c3ccccc3)c2=O)cc1)OCc1ccc2c(Br)cc(Br)c(O)c2n1`, the growth was -100% (active).

As to `COc1ccc(-c2ccc(NNC(=O)c3ccc(F)cc3)nn2)cc1OC`, the growth was 34.8% (inactive).
